From PubChem BioAssay (NCI) come the findings set out here.

This is part of a sample that, as a whole, favours compounds with a hit. Of some 79,000 tested, about 15% had one in any assay. Calls of active or inactive are those of the source. No stated cut-off is given here; in the data, active means growth inhibition above about 70%; inactive means the rest.

The nature of this test: NCI Yeast Anticancer Drug Screen. Data for the mgt1 strain (AID 153). To be noted: S. cerevisiae mgt1 mutant growth inhibition, stronger effect = higher value. The procedure: Growth inhibition of yeast strains with defined genetic alterations is measured as a screen for potential anti-cancer activity. Selected strains with alterations in DNA damage repair or cell cycle control were exposed to compounds and growth inhibition was measured relative to vehicle treated controls. The strain used in this assay is mgt1

Regarding `CNc1ccc(Cc2c[nH]c3ccccc23)cc1`, the growth inhibition (at 1.2 µM) was -32% (inactive); the growth inhibition (at 3.7 µM) is -28% (inactive); the growth inhibition (at 11.0 µM) is -32% (inactive); the growth inhibition (at 33.0 µM) is 1% (inactive); the growth inhibition (at 100.0 µM) was 25% (inactive).
In the case of `S=c1[nH]c2c(Cl)c(Cl)c(Cl)c(Cl)c2[nH]1`, the growth inhibition by setting is: (at 1.2 µM) 9% (inactive); (at 3.7 µM) 15% (inactive); (at 11.0 µM) 78% (active); (at 33.0 µM) 99% (active); (at 100.0 µM) 93% (active).
For `O=C1c2c(O)cccc2-c2nn(CCNCCO)c3ccc(NCCNCCO)c1c23`, in that order: 16% (inactive), 11% (inactive), -3% (inactive), -10% (inactive) and 2% (inactive).
For `Clc1c(Cl)c(Cl)c2c(nnn2C2CCCO2)c1Cl` (stereo not given), in that order: -24% (inactive), -9% (inactive), -5% (inactive), -1% (inactive) and 75% (active).
As for `CC1CCC2(C(=O)O)CCC3(C)C(=CCC4C5(C)CC(O)C(O)C(C)(CO)C5C(O)CC43C)C2C1C` (stereo not given), the growth inhibition is -34% (inactive) (at 1.2 µM); -34% (inactive) (at 3.7 µM); -32% (inactive) (at 11.0 µM); -36% (inactive) (at 33.0 µM); 47% (inactive) (at 100.0 µM).
For the compound `Cc1ccc(CNc2ccc(Br)cc2)cc1`, the growth inhibition reads like this: (at 1.2 µM) 16% (inactive); (at 3.7 µM) 12% (inactive); (at 11.0 µM) 27% (inactive); (at 33.0 µM) 69% (inactive); (at 100.0 µM) 92% (active).
For `COc1ccc2oc(-c3ccc(Cl)cc3)c(N3CCN(C)CC3)c2c1` the same measures were -2% (inactive), -1% (inactive), 99% (active), 100% (active) and 99% (active).
Consider `COc1cccc(C(c2cc3c(cc2O)OCO3)N2CCOCC2)c1OC` (stereo not given), for which the growth inhibition was -3% (inactive) (at 1.2 µM); -5% (inactive) (at 3.7 µM); 0% (inactive) (at 11.0 µM); -3% (inactive) (at 33.0 µM); 4% (inactive) (at 100.0 µM).
